For some assays here: Entries with a potency or affinity are not part of this list. Activity calls are given as the source filed them. Unless noted, how the calls were made is not given here.
Experiments:
[1] = antimalarial activity against Dd2 strain (AID 2302;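 active means growth inhibition above 50% at the single 2 µM test dose, taken to imply half-maximal potency below 2 µM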;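 further: 0% = DMSO untreated growth and 100% = chloroquine plus artemisinin killed control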); settings: P. falciparum Dd2 in RBCs, LDH growth readout, 72 h; at 2 µM; active compounds read high
[2] = human hepatoma cell viability loss – ATP luminescence, cytotoxicity control for P. falciparum antimalarial project, primary screen (AID 2303;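 active means inhibition above 50%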;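 further: 0% = DMSO wells and 100% = digitonin-killed cells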); settings: HepG2 viability, 24-48 h, at 10 µM, active compounds read high
[3] = molecular target: L-lactate dehydrogenase (Plasmodium falciparum (isolate CDC / Honduras)) (UniProt Q27743); assay: PfLDH activity inhibition – cell lysate, 3D7 strain, counter-screen for P. falciparum growth inhibition project (AID 2304);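 further: 0% = vehicle and 100% = reference inhibitor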; settings: P. falciparum 3D7 crude extract, LDH APAD/NBT absorbance; at 2 µM; active compounds read high
Chain of L-lactate dehydrogenase (Plasmodium falciparum (isolate CDC / Honduras)) (Q27743 whole entry, looked up): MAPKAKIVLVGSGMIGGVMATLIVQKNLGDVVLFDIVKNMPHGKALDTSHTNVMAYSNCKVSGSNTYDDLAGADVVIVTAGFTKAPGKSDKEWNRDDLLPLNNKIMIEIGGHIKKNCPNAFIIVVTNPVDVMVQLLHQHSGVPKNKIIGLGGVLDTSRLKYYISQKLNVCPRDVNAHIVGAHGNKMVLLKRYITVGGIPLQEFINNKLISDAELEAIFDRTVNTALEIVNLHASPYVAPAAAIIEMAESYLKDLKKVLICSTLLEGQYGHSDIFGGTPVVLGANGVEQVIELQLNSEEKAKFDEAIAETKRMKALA

[4] = inhibition of 3D7 malaria parasite growth – strain 3D7 (AID 2306);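 further: 0% = DMSO wells and 100% = chloroquine plus artemisinin control wells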; settings: P. falciparum 3D7 erythrocytic growth, LDH absorbance, 72 h; at 2 µM; active compounds read high
[5] = molecular target: Calcium-dependent protein kinase 1 (Plasmodium falciparum (isolate 3D7)) (UniProt P62344); assay: PfCDPK1 kinase inhibitors, biochemical, TCAMS library (AID 1159585; cut-off not given, nearly all actives have IC50 up to about 0.98 µM;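 further: inhibitors leave more ATP so luminescence rises with inhibition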); settings: recombinant PfCDPK1, Kinase-Glo ATP depletion luminescence
Chain of Calcium-dependent protein kinase 1 (Plasmodium falciparum (isolate 3D7)) (P62344 whole entry, looked up): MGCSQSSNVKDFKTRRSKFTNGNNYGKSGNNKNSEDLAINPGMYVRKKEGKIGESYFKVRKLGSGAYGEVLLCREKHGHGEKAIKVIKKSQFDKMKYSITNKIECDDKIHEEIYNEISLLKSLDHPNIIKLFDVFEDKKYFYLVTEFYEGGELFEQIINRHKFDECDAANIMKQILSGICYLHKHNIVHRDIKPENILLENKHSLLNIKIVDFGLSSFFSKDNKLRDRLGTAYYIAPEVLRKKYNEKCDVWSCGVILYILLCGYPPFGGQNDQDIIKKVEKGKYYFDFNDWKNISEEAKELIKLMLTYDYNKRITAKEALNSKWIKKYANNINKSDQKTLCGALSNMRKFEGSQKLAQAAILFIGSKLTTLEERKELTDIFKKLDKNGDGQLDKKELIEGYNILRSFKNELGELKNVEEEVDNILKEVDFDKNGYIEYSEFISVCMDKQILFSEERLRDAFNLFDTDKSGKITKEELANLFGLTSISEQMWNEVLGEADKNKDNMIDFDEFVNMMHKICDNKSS

[6] = molecular target: Plasmodium falciparum protein kinase 6 (PK6, PF3D7_1337100) (UniProt Q8IDW1); assay: PfPK6 kinase inhibitors, biochemical, TCAMS library (AID 1159586); settings: recombinant PfPK6, Kinase-Glo ATP depletion luminescence
Chain of Plasmodium falciparum protein kinase 6 (PK6, PF3D7_1337100) (Q8IDW1 1-305): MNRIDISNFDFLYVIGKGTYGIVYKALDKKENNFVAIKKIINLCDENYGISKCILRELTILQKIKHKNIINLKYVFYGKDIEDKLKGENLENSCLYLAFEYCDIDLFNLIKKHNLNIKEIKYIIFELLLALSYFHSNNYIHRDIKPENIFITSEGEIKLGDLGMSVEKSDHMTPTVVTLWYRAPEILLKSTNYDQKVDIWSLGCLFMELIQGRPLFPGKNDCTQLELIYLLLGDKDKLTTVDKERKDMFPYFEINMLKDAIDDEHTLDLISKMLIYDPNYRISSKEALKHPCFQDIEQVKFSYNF

[7] = molecular target: Protein kinase 7 (PK7), Plasmodium falciparum 3D7 (PF3D7_0213400) (UniProt Q7YTF7); assay: inhibition of Plasmodium PK7 catalytic activity – biochemical, TCAMS antimalarial set, Kinase-Glo luminescence (AID 1159587); settings: recombinant PfPK7, Kinase-Glo ATP depletion luminescence
Chain of Protein kinase 7 (PK7), Plasmodium falciparum 3D7 (PF3D7_0213400) (Q7YTF7 1-343): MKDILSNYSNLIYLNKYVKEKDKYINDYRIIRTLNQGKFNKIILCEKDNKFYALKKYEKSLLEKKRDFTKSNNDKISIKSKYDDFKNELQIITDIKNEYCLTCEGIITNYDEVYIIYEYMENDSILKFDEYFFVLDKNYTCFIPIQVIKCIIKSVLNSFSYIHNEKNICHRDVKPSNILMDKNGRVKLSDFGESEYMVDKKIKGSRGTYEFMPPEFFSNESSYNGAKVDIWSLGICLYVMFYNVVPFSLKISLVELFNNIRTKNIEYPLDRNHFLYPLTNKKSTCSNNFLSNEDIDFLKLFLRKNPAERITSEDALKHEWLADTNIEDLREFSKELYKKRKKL

[8] = molecular target: Calcium-dependent protein kinase 4 (Plasmodium falciparum (isolate 3D7)) (UniProt Q8IBS5); assay: PfCDPK4 kinase inhibitors, biochemical, TCAMS library (AID 1159588; cut-off not given, nearly all actives have IC50 up to about 0.91 µM); settings: recombinant PfCDPK4, Kinase-Glo ATP depletion luminescence
Chain of Calcium-dependent protein kinase 4 (Plasmodium falciparum (isolate 3D7)) (Q8IBS5 whole entry, looked up): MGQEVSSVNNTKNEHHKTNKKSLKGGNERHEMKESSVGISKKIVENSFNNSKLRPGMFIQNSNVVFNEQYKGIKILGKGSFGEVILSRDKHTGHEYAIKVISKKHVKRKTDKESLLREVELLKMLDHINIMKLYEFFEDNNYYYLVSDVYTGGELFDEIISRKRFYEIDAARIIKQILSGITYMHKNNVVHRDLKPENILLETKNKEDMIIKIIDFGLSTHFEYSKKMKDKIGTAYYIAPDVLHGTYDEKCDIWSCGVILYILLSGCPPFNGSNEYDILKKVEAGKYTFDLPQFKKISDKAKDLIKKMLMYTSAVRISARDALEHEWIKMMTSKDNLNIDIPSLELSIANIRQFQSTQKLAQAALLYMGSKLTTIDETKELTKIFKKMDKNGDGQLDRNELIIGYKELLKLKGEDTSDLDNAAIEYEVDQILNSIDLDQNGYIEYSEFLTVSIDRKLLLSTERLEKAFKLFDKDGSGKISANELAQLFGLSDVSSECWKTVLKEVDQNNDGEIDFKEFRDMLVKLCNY

Cc1cccc2[nH]c(-c3cccc(-c4cccc(NC(=O)CN5CCN(C)CC5)c4)c3)nc12
inactive: inhibition [3] -1% | outcome [5] | outcome [6] | outcome [7] | outcome [8]
active: growth inhibition [1] 99% | inhibition [2] 76% | growth inhibition [4] 101%

Fc1cccc(-c2ccc3c(c2)CC(NCc2c[nH]c4cnccc24)C3)c1 (stereo not given)
inactive: inhibition [2] 24% | inhibition [3] -1% | outcome [5] | outcome [6] | outcome [7] | outcome [8]
active: growth inhibition [1] 68% | growth inhibition [4] 100%

NC1CCN(CCc2ccc(NS(=O)(=O)c3cccc4ccccc34)cc2)CC1
inactive: growth inhibition [1] 4% | inhibition [2] 21% | inhibition [3] 4% | outcome [5] | outcome [6] | outcome [7] | outcome [8]
active: growth inhibition [4] 94%

Cc1nnc2sc(-c3cccc(NC(=O)c4ccc(N5CCCCC5)c([N+](=O)[O-])c4)c3)nn12
inactive: growth inhibition [1] 20% | inhibition [2] 3% | inhibition [3] -3% | outcome [5] | outcome [6] | outcome [7] | outcome [8]
active: growth inhibition [4] 87%

COc1ccc(CNCCc2cccs2)cc1-c1ccc(S(=O)(=O)NCCN2CCCC2)cc1
active: growth inhibition [4] 99%
inactive: growth inhibition [1] 30% | inhibition [2] 30% | inhibition [3] 4% | outcome [5] | outcome [6] | outcome [7] | outcome [8]

CN1CCN(CCCN(Cc2csc(-c3ccc(CNCc4ccccc4)cc3)n2)C(=O)Nc2ccc3ccccc3c2)CC1
active: growth inhibition [1] 63% | growth inhibition [4] 94%
inactive: inhibition [2] 12% | inhibition [3] 3% | outcome [5] | outcome [6] | outcome [7] | outcome [8]

CC(C)c1ccc(Nc2nc(NCCc3cnc[nH]3)nc(NCc3ccccc3)n2)cc1
active: growth inhibition [4] 98%
inactive: growth inhibition [1] 2% | inhibition [2] 1% | inhibition [3] -2% | outcome [5] | outcome [6] | outcome [7] | outcome [8]

Cc1cc(SC(C)(C)C)cc2c(Cl)c(C(N)=O)cnc12
inactive: inhibition [3] 0% | outcome [5] | outcome [6] | outcome [7] | outcome [8]
active: growth inhibition [1] 98% | inhibition [2] 83% | growth inhibition [4] 98%

FC(F)(F)c1cc(Nc2ccc(Oc3ccccc3)cc2)c2cc(-c3ccncc3)ccc2n1
inactive: inhibition [2] -12% | inhibition [3] -2% | outcome [5] | outcome [6] | outcome [7] | outcome [8]
active: growth inhibition [1] 70% | growth inhibition [4] 102%

Cc1ccc2c(NN=Cc3cccc([N+](=O)[O-])c3)cc(C)nc2c1
active: growth inhibition [1] 97% | growth inhibition [4] 102%
inactive: inhibition [2] 33% | inhibition [3] 5% | outcome [5] | outcome [6] | outcome [7] | outcome [8]

Cc1cc(C)n(Cc2ccc(C(=O)NCC3CCCCC3)cc2)n1
active: growth inhibition [4] 95%
inactive: growth inhibition [1] 1% | inhibition [2] 0% | inhibition [3] 2% | outcome [5] | outcome [6] | outcome [7] | outcome [8]

COc1ccc(-c2cnc3[nH]cc(-c4ccc(C(=O)O)cc4)c3c2)cn1
active: growth inhibition [1] 99% | growth inhibition [4] 95%
inactive: inhibition [2] 35% | inhibition [3] -1% | outcome [5] | outcome [6] | outcome [7] | outcome [8]

CCN(CC)CCCC(C)Nc1ccnc2ccc(OC)cc12 (stereo not given)
active: growth inhibition [4] 102%
inactive: growth inhibition [1] -3% | inhibition [2] 7% | inhibition [3] -2% | outcome [5] | outcome [6] | outcome [7] | outcome [8]

CN1CCN(CCCN(Cc2cccc(-c3ccc(CNC4CCCC4)cc3)c2)C(=O)CCC2CCCC2)CC1
inactive: inhibition [2] 16% | inhibition [3] -1% | outcome [5] | outcome [6] | outcome [7] | outcome [8]
active: growth inhibition [1] 84% | growth inhibition [4] 97%

COc1ccc2nccc([C@@H](O)CN3CCC(NCc4ccc5nc[nH]c(=O)c5c4)CC3)c2c1
inactive: growth inhibition [1] 4% | inhibition [2] 12% | inhibition [3] -13% | outcome [5] | outcome [6] | outcome [7] | outcome [8]
active: growth inhibition [4] 99%

O=C(Nc1nc(-c2ccccn2)cs1)c1ccc(Br)s1
inactive: inhibition [2] 40% | inhibition [3] 7% | outcome [5] | outcome [6] | outcome [7] | outcome [8]
active: growth inhibition [1] 84% | growth inhibition [4] 96%

Cc1cc(O)c(CN(C)Cc2ccc(N(C)C)cc2)cc1C(C)C
active: growth inhibition [1] 98% | growth inhibition [4] 100%
inactive: inhibition [2] 3% | inhibition [3] -1% | outcome [5] | outcome [6] | outcome [7] | outcome [8]

c1ccc(CCNCc2ccc(-c3ccc(CNCc4ccc5c(c4)OCO5)cc3)nc2)cc1
active: growth inhibition [1] 67% | growth inhibition [4] 94%
inactive: inhibition [2] 24% | inhibition [3] 5% | outcome [5] | outcome [6] | outcome [7] | outcome [8]

Cc1ccc2nc3c(cc(C(=O)NCc4ccccc4)c(=N)n3CCCn3ccnc3)c(=O)n2c1
inactive: growth inhibition [1] -1% | inhibition [2] 10% | inhibition [3] -3% | outcome [5] | outcome [6] | outcome [7] | outcome [8]
active: growth inhibition [4] 93%

CCCCc1cc(N2CCC(NC(C)=O)C2)nc(Nc2ccc(C)cc2)n1 (stereo not given)
active: growth inhibition [4] 95%
inactive: growth inhibition [1] 1% | inhibition [2] 2% | inhibition [3] -8% | outcome [5] | outcome [6] | outcome [7] | outcome [8]

CS(=O)(=O)c1ccc(CNCc2ccc(-c3cccc(-c4nc5ccc(C(F)(F)F)cc5[nH]4)c3)cc2)cc1
inactive: inhibition [3] 8% | outcome [5] | outcome [6] | outcome [7] | outcome [8]
active: growth inhibition [1] 100% | inhibition [2] 54% | growth inhibition [4] 102%

COc1ccccc1-n1c(SCC(=O)Nc2ccccc2F)nc2cccnc21
active: growth inhibition [1] 88% | growth inhibition [4] 96%
inactive: inhibition [2] -21% | inhibition [3] 0% | outcome [5] | outcome [6] | outcome [7] | outcome [8]

Cc1ccnc2nc(C(=O)Nc3cc(Cl)ccc3N3CCOCC3)nn12
active: growth inhibition [1] 63% | growth inhibition [4] 84%
inactive: inhibition [2] -4% | inhibition [3] -1% | outcome [5] | outcome [6] | outcome [7] | outcome [8]

COc1ccccc1C1CCN(C2CCC(NC(=O)c3cc(-c4ccc(Cl)cc4)cs3)CC2)CC1 (stereo not given)
inactive: inhibition [3] -1% | outcome [5] | outcome [6] | outcome [7] | outcome [8]
active: growth inhibition [1] 100% | inhibition [2] 61% | growth inhibition [4] 101%

COc1ccc(Cc2nc(N=C(N)Nc3ccccc3)ccc2OC)cc1
inactive: inhibition [2] 40% | inhibition [3] 2% | outcome [5] | outcome [6] | outcome [7] | outcome [8]
active: growth inhibition [1] 68% | growth inhibition [4] 93%

Cn1cncc1CCN(Cc1ccc(-c2ccc(C(F)(F)F)cc2)cc1)C(=O)Cn1c(SCc2cccc(F)c2F)cc(=O)c2ccccc21
active: growth inhibition [1] 90% | growth inhibition [4] 99%
inactive: inhibition [2] 24% | inhibition [3] -5% | outcome [5] | outcome [6] | outcome [7] | outcome [8]

c1ccc(Cn2nnnc2-c2cccc(Nc3ccnc4cc(-c5nccs5)ccc34)c2)cc1
inactive: growth inhibition [1] 46% | inhibition [3] -4% | outcome [5] | outcome [6] | outcome [7] | outcome [8]
active: inhibition [2] 51% | growth inhibition [4] 87%

CCCN(C(=O)c1ccccc1C)c1nnc(-c2cccc(C)c2)s1
active: growth inhibition [1] 67% | growth inhibition [4] 91%
inactive: inhibition [2] 8% | inhibition [3] -4% | outcome [5] | outcome [6] | outcome [7] | outcome [8]

CS(=O)(=O)N1CC2(CCN(CCC(NC(=O)Nc3ccccc3)c3ccc(Cl)c(Cl)c3)CC2)c2ccccc21 (stereo not given)
active: growth inhibition [1] 72% | growth inhibition [4] 99%
inactive: inhibition [2] 23% | inhibition [3] 5% | outcome [5] | outcome [6] | outcome [7] | outcome [8]

Cc1noc(C)c1C(=O)N1CCCC(c2[nH]c3c(C)cccc3c2-c2ccncc2)C1 (stereo not given)
inactive: inhibition [2] 16% | inhibition [3] 6% | outcome [5] | outcome [6] | outcome [7] | outcome [8]
active: growth inhibition [1] 101% | growth inhibition [4] 102%

COc1cc2nc(NCCCN3CCCCC3)nc(NCc3ccccc3)c2cc1OC
active: growth inhibition [4] 102%
inactive: growth inhibition [1] 3% | inhibition [2] 12% | inhibition [3] 1% | outcome [5] | outcome [6] | outcome [7] | outcome [8]

CCC(=O)N(c1ccccc1)C1CCN(CCCC(NC(=O)c2cc(C(F)(F)F)cc(C(F)(F)F)c2)c2ccc(Cl)c(Cl)c2)CC1 (stereo not given)
inactive: inhibition [2] 24% | inhibition [3] 0% | outcome [5] | outcome [6] | outcome [7] | outcome [8]
active: growth inhibition [1] 57% | growth inhibition [4] 96%

Cc1cc2c(cc1C(F)(F)F)N(C(=O)Nc1cccc(C(=O)NC3CCN(Cc4ccccc4)CC3)c1)CC2
active: growth inhibition [4] 91%
inactive: growth inhibition [1] -5% | inhibition [2] 19% | inhibition [3] -2% | outcome [5] | outcome [6] | outcome [7] | outcome [8]

Nc1nc(N)c2cc(Sc3ccc4ccccc4c3)ccc2n1
inactive: inhibition [3] 0% | outcome [5] | outcome [6] | outcome [7] | outcome [8]
active: growth inhibition [1] 92% | inhibition [2] 66% | growth inhibition [4] 95%

COc1ccc2nccc(N3CCCN(CCNCc4ccc5c(n4)NC(=O)CS5)CC3)c2n1
active: growth inhibition [4] 100%
inactive: growth inhibition [1] 10% | inhibition [2] 8% | inhibition [3] -2% | outcome [5] | outcome [6] | outcome [7] | outcome [8]

COc1cc2nc(N3CCN(C(=O)c4ccco4)CC3)nc(NCc3ccccc3)c2cc1OC
inactive: inhibition [2] 16% | inhibition [3] -5% | outcome [5] | outcome [6] | outcome [7] | outcome [8]
active: growth inhibition [1] 99% | growth inhibition [4] 101%

CS(=O)(=O)c1ccc(-c2cncc(Nc3cccc([N+](=O)[O-])c3)c2)cc1
active: growth inhibition [1] 70% | growth inhibition [4] 97%
inactive: inhibition [2] 6% | inhibition [3] -1% | outcome [5] | outcome [6] | outcome [7] | outcome [8]

O=[N+]([O-])c1ccc(CNCCCCCCNCc2ccc([N+](=O)[O-])c3ccccc23)c2ccccc12
inactive: inhibition [3] 0% | outcome [5] | outcome [6] | outcome [7] | outcome [8]
active: growth inhibition [1] 98% | inhibition [2] 88% | growth inhibition [4] 102%

CCN1CCC(N(CCCCCCc2ccc(C(F)(F)F)cc2)C(=O)Cn2c(CCc3cccc(F)c3F)cc(=O)c3ccccc32)CC1
inactive: inhibition [2] 32% | inhibition [3] -7% | outcome [5] | outcome [6] | outcome [7] | outcome [8]
active: growth inhibition [1] 82% | growth inhibition [4] 88%

CCCc1ccc(NC(=O)c2ccc(CN3CCCN(CC4CCCCC4)CC3)cc2)cc1
active: growth inhibition [4] 95%
inactive: growth inhibition [1] 41% | inhibition [2] 49% | inhibition [3] -7% | outcome [5] | outcome [6] | outcome [7] | outcome [8]

Source: PubChem BioAssay
